Test results as given in PubChem BioAssay.
Active and inactive are the calls of the source.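 Rule for the calls, unless noted: active = inhibition above 20% together with a positive visual image hit; inconclusive = visual image hit but inhibition not above 20%; inactive = no visual image hit.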

Legend:
[1] = inhibitors of TNFa-induced NFkB p65 translocation, primary screen, imaging, HUVEC, MLSMR starter and 10KST1 sets (AID 438); details: HUVEC TNFa-induced p65 nuclear translocation; cell count: measured here: nuclei count (cytotoxicity indicator), at 2.08 µM; inhibition: at 2 µM, stronger effect = higher value, 0% TNFa-plus-vehicle, 100% no-TNFa wells;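 note: compound added about 3h40 before a 20 min TNFalpha stimulation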;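 for inhibition: signal is the nuclear over cytoplasmic p65 intensity ratio per well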
[2] = inhibitors of mutant huntingtin aggregation, primary screen, imaging, exon1htt(103Q)mCFP cells, high-content imaging (AID 483;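 active = visual image review flags a hit and inhibition of aggregation exceeds 20%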;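 note: compound exposure lasted 3 days before fixation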;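 for nuclei count: percent of the per-plate median nuclei count of sample wells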); details: exon1htt(103Q)mCFP cell line, aggregate imaging, at 2 µM; inhibition of aggregation: stronger effect = higher value; nuclei count: measured here: cell count, toxicity
[3] = inhibitors of E-selectin induction by TNFa, primary screen, imaging, HUVEC, immunofluorescence, MLSMR starter and 10KST1 sets (AID 487;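 active = visually confirmed hit in the image check and inhibition above 20%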;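 for inhibition: signal is fraction of cell area covered by stained E-selectin grains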;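 for nuclei count: 100% = median nuclei count of all wells on the same plate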); details: HUVEC TNFalpha-induced E-selectin immunofluorescence imaging, at 2 µM; inhibition: stronger effect = higher value; nuclei count: measured here: cell number, toxicity
[4] = target: Voltage-gated potassium channel subunit beta-2 (Rattus norvegicus) (UniProt P62483); test: KvBeta enzyme negative modulators, primary screen, biochemical, NADPH fluorescence (AID 622;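 active = fluorescence slope higher than the sample average by over 3 SD, cut at about -0.22 in these data, passing the limit was not always enough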;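 note: slope of raw intensity against log time taken from 70 to 1610 s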); details: recombinant KvBeta, 4-cyanobenzaldehyde reduction, at 10 µM, stronger effect = higher value
[5] = target: Voltage-gated potassium channel subunit beta-2 (Rattus norvegicus) (UniProt P62483); test: KvBeta positive modulators, primary screen, biochemical, NADPH fluorescence (AID 623;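 active = NADPH fluorescence slope more negative than the mean of all samples by about 3 SD, 99.7% confidence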;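 note: fluorescence intensity change per second fitted from 20 to 320 s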); details: Recombinant KvBeta, NADPH fluorescence decrease slope, 10 min; at 10 µM; stronger effect = lower value
[6] = target: Alpha-2C adrenergic receptor (Homo sapiens) (UniProt P18825); test: modulators of alpha2C/GIRK thallium flux, primary screen, cell-based, HEK293 alpha2C/GIRK1/2 (AID 624;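 active = fluorescence slope after compound addition differing from the mean of all screened samples at 99.7% confidence, in either direction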;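 note: slope of fluorescence ratio to pre-addition baseline per second over 15 to 24 s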); details: thallium flux BTC fluorescence, at 10 µM, actives lie on both sides
[7] = inhibitors of Sendai virus-induced IRF3 signaling, primary screen, TLR/RLR signaling modifier project, cell-based, Sendai virus stimulus, luciferase, 10K MLSCN set (AID 602276;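 active = inhibition at or above 50% at 10 µM; inactive = inhibition below 50%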;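 note: firefly luciferase from ISG56 promoter only with Renilla not read in this screen; 0% = Sendai virus plus DMSO and 100% = medium plus DMSO without virus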); details: HEK293 RL24 IRF3 luciferase reporter, at 10 µM, stronger effect = higher value
[8] = inhibitors of poly I:C-induced TLR3 signaling, primary screen, cell-based, poly I:C stimulus, luciferase, 10K MLSCN set (AID 602277;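 active = inhibition of the reporter signal at or above 50%; inactive = inhibition below 50%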); details: HEK293-TLR3 RL24 IRF3 luciferase reporter, at 10 µM, stronger effect = higher value

Voltage-gated potassium channel subunit beta-2 (Rattus norvegicus), sequence (P62483 whole entry, looked up): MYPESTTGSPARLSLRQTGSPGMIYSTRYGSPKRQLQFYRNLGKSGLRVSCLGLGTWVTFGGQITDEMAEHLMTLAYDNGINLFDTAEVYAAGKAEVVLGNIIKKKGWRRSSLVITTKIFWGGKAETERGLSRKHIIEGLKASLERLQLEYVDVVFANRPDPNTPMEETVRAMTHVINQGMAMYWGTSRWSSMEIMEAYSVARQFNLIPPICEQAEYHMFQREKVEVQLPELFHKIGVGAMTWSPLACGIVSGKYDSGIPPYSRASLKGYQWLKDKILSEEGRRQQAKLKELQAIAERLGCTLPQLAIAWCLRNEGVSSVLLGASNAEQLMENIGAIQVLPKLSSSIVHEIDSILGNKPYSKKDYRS
Alpha-2C adrenergic receptor (Homo sapiens), sequence (P18825 whole entry, looked up): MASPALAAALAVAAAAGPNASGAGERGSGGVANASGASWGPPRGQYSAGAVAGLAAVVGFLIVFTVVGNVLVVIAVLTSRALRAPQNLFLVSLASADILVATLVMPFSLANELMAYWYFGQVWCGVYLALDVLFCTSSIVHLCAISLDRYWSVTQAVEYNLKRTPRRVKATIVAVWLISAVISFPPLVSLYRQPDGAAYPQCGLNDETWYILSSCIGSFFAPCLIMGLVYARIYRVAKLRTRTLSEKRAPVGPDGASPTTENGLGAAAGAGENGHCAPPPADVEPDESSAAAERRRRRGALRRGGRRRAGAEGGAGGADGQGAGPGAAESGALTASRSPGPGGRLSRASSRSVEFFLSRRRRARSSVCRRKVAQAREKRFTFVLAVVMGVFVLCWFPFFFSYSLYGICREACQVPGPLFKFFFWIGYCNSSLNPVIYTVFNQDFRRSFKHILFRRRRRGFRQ

| Compound | cell count [1] | inhibition [1] | inhibition of aggregation [2] | nuclei count [2] | inhibition [3] | nuclei count [3] | fluorescence slope [4] | NADPH fluorescence slope [5] | slope [6] | inhibition [7] | inhibition [8] |
| --- | --- | --- | --- | --- | --- | --- | --- | --- | --- | --- | --- |
| COC(=O)Nc1ccccc1C(=O)N1CCCCC1 | 403 | 9.9% (inactive) | 4% (inactive) | 120% | -25.5% (inactive) | 112% | -0.597 (inactive) | -8.5e-07 (inactive) | 0.00473 (inactive) | 6.49% (inactive) | 13.9% (inactive) |
| O=C(CCNS(=O)(=O)c1cccc2nsnc12)Nc1ccc2c(c1)OCCO2 | 565 | -17.9% (inactive) | -1.5% (inactive) | 120% | -28% (inactive) | 119% | -0.421 (inactive) | -0.00049 (inactive) | 0.00512 (inactive) | 19.3% (inactive) | 23.2% (inactive) |
| CC1=C(C(=O)OCc2ccccc2)C(c2ccc(C)o2)C2=C(CCCC2=O)N1 (centres undefined) | 745 | 1.9% (inactive) | 14.6% (inactive) | 101% | 29.9% (inactive) | 97% | -0.466 (inactive) | -3.8e-05 (inactive) | 0.00603 (inactive) | 2.43% (inactive) | 15.6% (inactive) |
| COc1ccc2nc(N3CCC(C)CC3)c(C#N)cc2c1 | 380 | 7.3% (inactive) | -10.6% (inactive) | 108% | -59.3% (inactive) | 66.6% | -0.587 (inactive) | -9e-06 (inactive) | 0.00372 (inactive) | -48.2% (inactive) | -170% (inactive) |
| C/C(Cl)=C/Cn1c(SCc2ccc(Cl)cc2)nc2c1c(=O)[nH]c(=O)n2C | 551 | -9.4% (inactive) | 10.9% (inactive) | 108% | 15% (inactive) | 96.1% | -0.513 (inactive) | -2.3e-05 (inactive) | 0.00751 (inactive) | 4.08% (inactive) | 12% (inactive) |
| O=C(NC1CCCC1)C(c1cccs1)N(C(=O)c1ccno1)c1ccccc1 (centres undefined) | 648 | -3.2% (inactive) | -3.9% (inactive) | 101% | 38.6% (inactive) | 94.7% | -0.607 (inactive) | -4.3e-05 (inactive) | 0.00635 (inactive) | 3.89% (inactive) | 21.8% (inactive) |
| COc1ccc(S(=O)(=O)N2CCCC(C(=O)N3CCCCCC3)C2)cc1 (centres undefined) | 404 | -5.2% (inactive) | -0.4% (inactive) | 106% | -8.6% (inactive) | 105% | -0.403 (inactive) | -5e-05 (inactive) | 0.00316 (inactive) | 12% (inactive) | 10.4% (inactive) |
| O=C(NCC12CC3CC(C1)CC(CNC(=O)N1CCCC1)(C3)C2)N1CCCC1 | 633 | 2.2% (inactive) | 3.3% (inactive) | 92.2% | -37.7% (inactive) | 112% | -0.463 (inactive) | -6e-05 (inactive) | 0.00588 (inactive) | 19.1% (inactive) | 22.9% (inactive) |
| Cc1ccc(NC(=O)CSc2nnc(CNC(=O)c3c(F)cccc3Cl)o2)cc1 | 645 | -10% (inactive) | -19.6% (inactive) | 108% | -49% (inactive) | 118% | -0.346 (inactive) | -7.5e-06 (inactive) | 0.00601 (inactive) | 1.9% (inactive) | 10.9% (inactive) |
